High-throughput results: PubChem, National Center for Advancing Translational Sciences (NCATS)
Most compounds without a hit are left out; they make up all but 11% or so of the library.
HPGD block = inhibitors of human 15-hydroxyprostaglandin dehydrogenase (HPGD). P15428. purified HPGD, NADH fluorescence kinetic, PGE2 substrate. Potency, µM, inactives show at the highest dose activity change, negative = inhibition, most hits filed as inhibitors. 4.3% of 150,000 active. AID 894; note: potency is the fitted concentration of half-maximal effect; % is set by controls: 0 for no effect and ±100 for the full control effect
Target sequence (P15428 whole entry, looked up): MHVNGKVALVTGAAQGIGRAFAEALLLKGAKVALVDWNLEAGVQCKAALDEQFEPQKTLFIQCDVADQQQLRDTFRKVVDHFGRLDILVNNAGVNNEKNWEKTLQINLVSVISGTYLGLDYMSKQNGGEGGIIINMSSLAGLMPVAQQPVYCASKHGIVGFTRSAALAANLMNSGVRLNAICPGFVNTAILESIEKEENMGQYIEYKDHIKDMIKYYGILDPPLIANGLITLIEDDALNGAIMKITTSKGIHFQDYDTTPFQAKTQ
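NADH formation kinetics: reaction with 30 uM PGE2 and 1 mM NAD+ (final), 20 nM enzyme, Tris-HCl pH 8 with Tween 20, after 15 min compound preincubation at room temperature. Fluorescence change, last versus first of five reads.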
PNC inhibitor = inhibitors of perinucleolar compartment assembly | 3.1% of 140,000 active | AID 2417 | PC3M PTB-GFP, PNC prevalence imaging, 16 h; hits give low values | activity change (PNC), negative = inhibition, % at 10 µM;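 active = readout at or below -70, meaning at least 70% loss of cells showing the perinucleolar compartment, a nuclear body marking cancer cells; inconclusive = readout between -30 and a set limit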;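 note: plate controls were DMSO wells for no effect and camptothecin positive control wells for full effect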
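Compounds are pinned in duplicate onto adhered PC3M cells stably expressing GFP-tagged PTB and incubated 16 h at 37 C. Cells are then fixed, nuclei stained with Hoechst, and PNC-positive cells counted.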
HTT ATP protect = cytoprotection in Huntington HTT-Q103 PC12 cell model | PC12 HTT-Q103 induced, cytoprotection, ATP luminescence, 40 h | Potency, µM (highest dose often 56.4 µM), inactives show cytoprotection (ATP increase), actives largely listed as activators | 0.14% of 230,000 active; active = well fitted curve in the direction sought with a large enough effect; inconclusive = small, poorly fitted or top-dose-only effect, or another doubt; inactive = no such curve, though single readings can be large; an effect the other way counts as inactive or inconclusive; note: potency is the fitted concentration of half-maximal effect; % of control where 0% means no effect; nearly all actives have a fitted effect of over 45% in size
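Stable PC12 Q103-GFP cells in serum-supplemented, phenol red-free DMEM; induction by tebufenozide at 100 nM final; compound dose series; cell viability quantified luminescently from ATP.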
ALDH1A1 inh = ALDH1A1 (human) enzyme inhibition. P00352. Purified ALDH1A1, NADH fluorescence, propionaldehyde substrate. Potency, µM (doses to about 75.3 µM), for inactives: top-dose activity, negative = inhibition, usual class: inhibitors. 7.3% of 220,000 active;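 note: potency is the fitted concentration of half-maximal effect; plate controls were no enzyme wells and a reference inhibitor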
Target sequence (P00352 whole entry, looked up): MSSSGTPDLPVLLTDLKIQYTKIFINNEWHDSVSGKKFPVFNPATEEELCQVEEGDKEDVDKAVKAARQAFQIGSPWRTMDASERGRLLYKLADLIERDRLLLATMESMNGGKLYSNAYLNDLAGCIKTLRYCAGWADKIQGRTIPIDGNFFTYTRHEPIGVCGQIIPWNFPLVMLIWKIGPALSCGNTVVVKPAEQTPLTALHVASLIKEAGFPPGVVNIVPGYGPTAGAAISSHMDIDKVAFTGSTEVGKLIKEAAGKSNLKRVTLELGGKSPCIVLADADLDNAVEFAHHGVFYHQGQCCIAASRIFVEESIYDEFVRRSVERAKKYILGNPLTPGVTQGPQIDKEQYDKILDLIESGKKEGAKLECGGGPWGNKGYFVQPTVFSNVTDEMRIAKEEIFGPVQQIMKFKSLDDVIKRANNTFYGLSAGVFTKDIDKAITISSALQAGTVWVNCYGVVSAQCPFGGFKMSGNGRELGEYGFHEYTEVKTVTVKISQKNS
GoLoco inh red = inhibitors of human Gai1-RGS12 GoLoco interaction (red fluorophore). 0.44% of 230,000 active. Potency, µM (highest dose often 61.6 µM), for the others: at the top dose activity, negative = inhibition, hits mostly inhibitors. P63096. Gai1:RGS12 GoLoco peptide FP, rhodamine, 10 min; active = well fitted inhibition curve with a large enough effect, not every such curve was filed as active; inactive = no such curve, though single readings can be large or run the other way; note: potency is the fitted concentration of half-maximal effect; % is set by controls: 0 for no effect and ±100 for the full control effect; nearly all actives have a fitted effect of over 30% in size
HttQ103 aggreg = inhibitors of mutant huntingtin aggregate formation in PC12 cells | PC12 HttQ103-GFP aggregates, Acumen cytometry, 40 h | Potency, µM (highest dose often 46.1 µM), inactives show at the top dose activity change, negative = inhibition, usual class: inhibitors | 1.1% of 220,000 active | AID 1688; active = well fitted curve in the direction sought with a large enough effect; inconclusive = small, poorly fitted or top-dose-only effect, or another doubt; inactive = no such curve, though single readings can be large; an effect the other way counts as inactive or inconclusive; note: potency is the fitted concentration of half-maximal effect; % is set by controls: 0 for no effect and ±100 for the full control effect; nearly all actives have a fitted effect of over 60% in size
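Aggregate formation scored by laser-scanning cytometer (488 excitation, 500–530 emission) in lysed PC12 cells expressing Q103-GFP after 100 nM tebufenozide induction; library tested in dose series, with ATPLite reagent added in the multiplex.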
* marks the source's active call; other numbers are inactive results; ? = inconclusive; · = no result given; [ ] = remark or other dose. Unless noted, calls come from the whole dose curve; as a rule, active = well fitted inhibition curve with a large enough effect (not every such curve was filed as active); inconclusive = small, poorly fitted or top-dose-only effect, or another doubt; inactive = no such curve, though single readings can be large or run the other way.

SMILES | HPGD block | PNC inhibitor | HTT ATP protect | ALDH1A1 inh | GoLoco inh red | HttQ103 aggreg
Cn1c(/C(C#N)=C(\O)c2ccc([N+](=O)[O-])cc2)nc2ccccc21 | · | · | 2% | 2% | 7% | 3%
CSc1cccc(NC(=O)/C=C/c2cccc(Cl)c2)c1 | -15% | -6 | · | ? | 13% | 16µM*
O=C1c2c([N+](=O)[O-])cc([N+](=O)[O-])cc2S(=O)N1Cc1ccccc1 (centres undefined) | · | · | -42% | 3.5µM* | -14% | 11%
CCCOC(=O)C1=C(C)NC2=C(C(=O)CCC2)C1c1ccc(N(C)C)cc1 (centres undefined) | -7% | 73 | -14% | ? | -7% | 2%
COc1ccc(S(=O)(=O)N2CCN(C(=O)c3c(C)nn(-c4ccccc4)c3Cl)CC2)cc1 | -16% | -8 | 9%[10 µM] | 32µM* | 8% | 0%
COC(=O)CCS(=O)(=O)c1cc(Cl)ccc1Cl | -15% | -138* | 7% | 9% | -5% | 6%[9.22 µM]
O=C(c1cccc(Oc2ccccc2)c1)N1CCN(c2ccccn2)CC1 | · | · | 8%[10 µM] | -12% | 8% | 11%
CCC(=O)OCC(=O)[C@@]1(OC(=O)CC)[C@@H](C)C[C@H]2[C@@H]3CCC4=CC(=O)C=C[C@]4(C)[C@@]3(F)[C@@H](O)C[C@@]21C | -6% | · | -37% | -1% | 0% | ·
COc1ccccc1NC(c1cccnc1)c1ccc2cccnc2c1O (centres undefined) | -15% | 67 | 10%[10 µM] | 2.5µM* | -5% | ?
COc1c2c(nc3ccccc13)O[C@H]([C@@](C)(O)CO)C2 | -1% | · | 3%[40.3 µM] | -7%[20.9 µM] | 4%[21.6 µM] | ·
C/C(Cn1nnc([N+](=O)[O-])n1)=N\NC(=O)c1ccc(C)cc1 | -4% | -109* | · | -7% | -4% | -12%
NC(=O)c1c(/N=C/c2cccnc2)sc2c1CCCC2 | · | · | -23%[10 µM] | · | -7% | -12%[9.22 µM]
CC(C)(C)OC(=O)NNC1CC(=O)N(c2ccccc2F)C1=O (centres undefined) | -1% | -9 | -2% | 10% | 3% | 10%
O=C(O)CCCCCN1C(=O)/C(=C\c2ccc(-c3ccc(Cl)cc3)o2)SC1=S | · | · | -17%[10 µM] | · | 22% | 30%[9.22 µM]
CC(=O)Nc1ccc(C(=O)Cn2nnc3ccccc3c2=O)cc1 | -8% | ? | -28%[10 µM] | 8.9µM* | 12% | 16%
COc1cc2ncnc(NCc3cccc(Cl)c3)c2cc1OC | · | · | -77% | -3% | 1% | 14µM*
O=S(=O)(NC1CC1)c1ccc(S(=O)(=O)N(Cc2ccccn2)C2CCCC2)cc1 | -11% | 1 | -5% | 2% | 4% | -16%
COc1ccc(-c2c[n+]3c(n2-c2ccccc2)CCCCC3)cc1 | -2% | -22 | 16%[10 µM] | 20% | 4% | ?
Cn1c(=O)c2c(nc(CN3CCN(C(=O)c4ccco4)CC3)n2Cc2ccccc2)n(C)c1=O | -5% | ? | -19%[0.074 µM] | 13µM* | 7% | 21%
Cc1ccc(S(=O)(=O)N2CCCCC2)cc1NC(=O)COC(=O)C1=COCCO1 | · | · | -6% | 4% | 6% | 1%
CN(C)C(CNC(=O)/C=C/c1cccc(Cl)c1)c1ccccc1 (centres undefined) | · | · | -21% | -5% | 2% | 8%
O=C(/C=C/c1ccccc1)c1ccccc1 | -23% | 20 | · | -13% | 9% | -12%
O=C(O)c1cc(NN=Nc2ccc(Br)cc2)cc([N+](=O)[O-])c1 | · | · | -23%[10 µM] | 6.3µM* | 3% | 23%[9.22 µM]
COc1cc(Cl)c(C)cc1NC(=S)NN | · | · | -36% | 11µM* | 3% | -3%
COc1cccc(C(=O)CN2CCN(S(=O)(=O)c3cccc([N+](=O)[O-])c3)CC2)c1 | -10% | 2 | 19%[10 µM] | 18µM* | 11% | 7%
SMILES | HPGD block | PNC inhibitor | HTT ATP protect | ALDH1A1 inh | GoLoco inh red | HttQ103 aggreg
Cc1ccccc1C(=O)NC(=S)Nc1ccccc1C(F)(F)F | -7% | -26 | -17% | 13µM* | 5% | -1%
O=C(O)c1cc(=O)[nH]c(SCc2ccccc2)n1 | -9% | · | -5%[10 µM] | -13%[13.5 µM] | 5%[14.2 µM] | ·
CCOc1ccc(S(=O)(=O)Nc2ccc(C(=O)N/N=C(\C)c3ccc(-n4ccnc4)cc3)cc2)cc1 | -22% | 5 | -17% | 16µM* | -8% | 13%[9.22 µM]
Cc1cc(Cl)ccc1C(=O)C1CCCN(C(=O)c2n[nH]c3c2CCCC3)C1 (centres undefined) | · | · | 5% | 10% | 4% | -24%
COc1ccc(CC(=O)OCC(=O)Nc2ccc(N3CCOCC3)cc2)cc1 | · | · | 5%[10 µM] | 25µM* | 9% | 16%[9.22 µM]
COc1cc(S(=O)(=O)Nc2ccc(C)cc2)ccc1N=Cc1c(C)c(C#N)c(=O)n(C)c1O | · | · | 8%[10 µM] | -2% | 99% | ?
COc1ccc(COC(=O)N/N=C2/C[C@@H](O)[C@@H](O)[C@@H]3[C@@H]4C(=O)N(Cc5ccc6c(c5)OCO6)C(=O)[C@H]4CC[C@@H]23)cc1 | · | · | -30%[10 µM] | -10%[13.5 µM] | · | ·
CCOC(=O)c1c(NC(=O)CS(=O)(=O)c2cn(CC)c3ccccc23)sc2c1CCCC2 | -19% | 35 | · | 13µM* | 4% | 8%
CCOCCCNS(=O)(=O)c1ccc(NC(=O)N2c3ccccc3Sc3ccccc32)cc1 | -9% | 19 | -60% | -6% | 5% | ?
O=[N+]([O-])c1ccc(Cl)cc1N1CCOCC1 | · | · | -3%[10 µM] | 6% | -6% | -4%[9.22 µM]
COc1ccc(OC)c(Cc2nnc(CCC(=O)NCc3nc4ccccc4s3)o2)c1 | · | · | -18%[10 µM] | -10% | 17% | 12%[9.22 µM]
c1ccc(COc2ccc(OCCCn3cncn3)cc2)cc1 | -14% | 4 | -97%[0.074 µM] | -3% | -1% | -31%
Cn1c2c(c(=O)n(C)c1=O)CN(CCCN1CCOCC1)CN2 | -1% | -84* | -27%[0.074 µM] | -1% | -1% | -18%
CCOC(=O)c1cc([N+](=O)[O-])c([N+](=O)[O-])cc1NC(C)=O | 22µM* | -26 | · | 8.9µM* | -11% | 13%
Cc1[nH]c2ccccc2c1C(=O)CCl | · | · | 12%[10 µM] | 0.25µM* | 33% | -9%[9.22 µM]
CCOC(=O)CN1C(=O)S/C(=C/c2ccc(N3CCCCC3)o2)C1=O | -8% | ? | -17% | 25µM* | -19% | 11%
O=C(O)[C@H]1CCCC[C@@H]1c1c2ccc(=O)c(O)c-2oc2c(O)c(O)ccc12 | 4.5µM* | · | -12%[10 µM] | -9%[13.5 µM] | -10%[14.2 µM] | ·
CCOC(=O)c1c(NC(=O)c2cnn3c2NC(c2cccc(OC)c2)CC3C(F)(F)F)sc2c1CCCC2 (centres undefined) | ? | 57 | -6%[10 µM] | -10% | -1% | 3%
Cc1ccc(CC(=O)N/N=C/c2ccc3c(c2)OCO3)cc1 | · | · | -32% | -2% | 0% | 2%
